Drawing on PubChem BioAssay (NCI), this text covers growth for nine compounds.

What all share (assay): NCI-60 one-dose screen, 48 h (100 = growth as untreated, 0 = no growth, -100 = all killed)
Holding throughout (settings): 10 µM unless noted

Assay [1] relates to SR leukemia.
Assay [2] relates to OVCAR-8 ovarian.
The test system of assay [3] is OVCAR-5 ovarian.
In assay [4] the test system is OVCAR-4 ovarian.
In assay [5] the test system is SK-OV-3 ovarian.
Assay [6] concerns IGROV1 ovarian.
In assay [7] the test system is OVCAR-3 ovarian.
Assay [8] relates to HS 578T breast.
For assay [9], the system named is NCI/ADR-RES ovarian.
Assay [10] concerns T-47D breast.
For assay [11], the system named is BT-549 breast.
In assay [12] the test system is MDA-MB-435 melanoma.
Assay [13] has as its system SW-620 colon.
The subject of assay [14] is MCF7 breast.
Assay [15] relates to HCT-116 colon.
In assay [16] the test system is HCC-2998 colon.
The subject of assay [17] is KM12 colon.
For assay [18], the system named is RPMI-8226 leukemia.

This is part of a sample that, as a whole, favours compounds with a hit. Of some 83,000 tested, about 20% had one in any assay.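 Activity criterion: percent growth below 10, measured after cells in 96-well plates were exposed to a single compound concentration for 48 hours.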 A number with no mark means an inactive call. Active and inactive are the calls of the source.

With `Cn1c(=O)c2[nH]c(C(O)C(O)C(O)C(O)CO)nc2n(C)c1=O` (configuration not stated), the growth is 105% in assay [1]; 108% in assay [2]; 101% in assay [3]; 116% in assay [4]; 99.8% in assay [5]; 106% in [6]. The growth in [7] was 109%; in assay [8], 107%; in [9], 100%; in assay [10], 90.8%; in assay [11], 108%; in assay [12], 108%. The growth in assay [13] is 102%; in assay [14] it was 97.9%; in assay [15] it was 106%; in assay [16] it was 103%; in assay [17] it was 101%.
As for `NS(=O)(=O)c1ccc(Nc2nc3n[nH]c(Nc4ccccc4)c3c(=O)[nH]2)cc1`, the growth in [1] was 94.1%; in assay [2], 100%; in assay [3], 111%; in assay [4], 105%; in [5], 84.4%; in assay [6], 102%. For the same compound, the growth was 106% in [7]; 103% in assay [8]; 99.7% in assay [9]; 87.3% in assay [10]; 99.1% in [11]; 103% in assay [12]. The growth is 104% in [13]; 98.5% in assay [14]; 112% in assay [15]; 112% in [16]; 100% in [17].
On to `COc1cc(-c2cnc3nonc3n2)c(OC)c2c1OCO2`, for which the growth in assay [1] is 50.1%; in [2], 97.8%; in [3] it was 124%; in [4], 75.3%; in [5], 105%; in [6], 82.7%. Also, the growth is 76.9% in assay [7]; 105% in assay [8]; 99.3% in assay [9]; 85.4% in assay [10]; 105% in [11]; 111% in assay [12]. The growth in assay [13] is 101%; in assay [14], 81.3%; in assay [15], 99.1%; in assay [16] it was 102%; in [17], 103%.
For the compound `CNC(=S)N/N=C/CSC/C=N/NC(=S)NC`, the growth was 6.29% (active) in assay [1]; 63.7% in assay [18]; 89.8% in assay [3]; 76.1% in assay [4]; 80.5% in assay [5]; 9.24% (active) in assay [6]. Besides, the growth was 32.3% in assay [7]; 107% in assay [8]; 97.9% in [9]; 33.2% in assay [10]; 81.7% in assay [12]; 64.5% in [13]. In addition, the growth was 3.33% (active) in [14], 63.3% in assay [15], 97.6% in assay [16] and 75.9% in assay [17].
Take `C/C(=C(/c1ccc(O)cc1)c1ccc(OCCN(C)C)cc1)c1ccccc1`: the growth in assay [1] is 63.7%; in [18] it was 85.1%; in assay [3], 87.6%; in [4], 83.2%; in assay [6] it was 89.1%; in assay [7] it was 90.2%. For the same compound, the growth in [8] was 90%; in assay [9], 81.3%; in assay [10], 42.6%; in assay [11], 92.4%; in assay [12] it was 77.2%; in [13] it was 101%. The growth is 32.6% in assay [14], 68.4% in [15], 97.8% in assay [16] and 81.1% in [17].
For `O=C(C[C@@H](C(=O)NCc1cccc(C(F)(F)F)c1)N1C(=O)[C@@H](N2C(=O)OC[C@@H]2c2ccccc2)[C@H]1/C=C/c1ccccc1)NC1CCN(Cc2ccccc2)CC1`, the growth in assay [1] was -23.3% (active); in assay [2], 83.7%; in assay [3], 104%; in [4] it was 66.1%; in assay [5], 81.1%; in assay [6], 75%. The growth in assay [7] was 65.6%; in assay [8], 73.3%; in assay [9], 69.8%; in assay [10], 50.8%; in [11], 74.2%; in assay [12], 66.8%. Moreover, the growth was 59.8% in [13]; 7.27% (active) in [14]; 30.4% in assay [15]; 59.9% in assay [16]; 59.4% in assay [17].
As for `CC(C)(C)n1cc(-c2ccnc(NCCNS(=O)(=O)c3ccccc3)c2)c(-c2cccc(O)c2)n1`, the growth in [1] is 27.3%; in assay [18], 22.2%; in assay [2], 67.2%; in assay [3], 78.4%; in [5], 88.4%; in assay [6] it was 76%. Moreover, the growth in assay [7] is 74.4%; in assay [8], 62.4%; in assay [9], 74.8%; in assay [10], 24.3%; in assay [11], 26.4%; in assay [12], 68.3%. Further, the growth in assay [13] is 16.2%; in [14] it was 36.5%; in [15], 47.2%; in assay [16], 47.5%; in [17] it was 42.8%.
`COc1c(Cl)cc(Cl)cc1Cl`: the growth in assay [1] is 101%; in [18], 118%; in assay [2], 112%; in assay [3], 121%; in [5] it was 107%; in assay [6] it was 97.4%. In addition, the growth is 109% in assay [7]; 87.8% in assay [8]; 104% in assay [10]; 115% in assay [12]; 91.8% in assay [13]; 111% in [14]. Also, the growth in [15] and in assay [17] was 109% throughout.
Turning to `CCOC(=O)/C=C/C(=O)[C@H](CC(C)C)NC(=O)[C@H](Cc1ccccc1)NC(=O)OCc1ccccc1`, the growth was -8.81% (active) in assay [1]; -19.9% (active) in [18]; 72.8% in [2]; 90.8% in assay [3]; 102% in assay [5]; 75.6% in assay [6]. The growth in assay [7] was 30%; in assay [8] it was 93.4%; in [9], 89.6%; in assay [10], 8.32% (active); in assay [11], 69.2%; in [13] it was 13.8%. For the same compound, the growth in assay [14] was 19.7%; in assay [15], 47.6%; in assay [16], 99.2%; in assay [17], 94.5%.
